Experimental data reported in PubChem BioAssay (NCI).
This is part of a sample that, as a whole, favours compounds with a hit. Of some 79,000 tested, about 15% had one in any assay. Rule as the data show it: active = growth inhibition above about 70%; inactive = the rest.

Experiments:
[1] = NCI Yeast Anticancer Drug Screen. Data for the rad50 strain (AID 155);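 also: 0% = growth of vehicle-only cultures of the same strain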; conditions: S. cerevisiae rad50 strain growth inhibition; at 50.0 µM; hits give high values
How it was run: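 DNA repair mutant yeast, compound exposure, growth read-out; inhibition is taken relative to vehicle.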

[2] = NCI Yeast Anticancer Drug Screen. Data for the mec2-1 strain (AID 157); conditions: S. cerevisiae mec2-1 strain, at 50.0 µM, hits give high values
How it was run: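 Vehicle-treated cultures served as reference for growth inhibition of compound-exposed mec2-1 yeast.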

[3] = NCI Yeast Anticancer Drug Screen. Data for the sgs1 mgt1 strain (AID 161);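 also: 0% = growth of cultures given vehicle only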; conditions: S. cerevisiae sgs1 mgt1 strain, at 50.0 µM, hits give high values
How it was run: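 Genetically altered yeast, compound exposure, growth inhibition relative to vehicle.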

[4] = NCI Yeast Anticancer Drug Screen. Data for the cln2 rad14 strain (AID 165);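 also: 0% = growth equal to vehicle treated cultures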; conditions: S. cerevisiae cln2 rad14 strain, at 50.0 µM, hits give high values
How it was run: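 Each compound was tested on cln2 rad14 yeast. Inhibition of growth was calculated against vehicle-exposed controls.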

[5] = NCI Yeast Anticancer Drug Screen. Data for the bub3 strain (AID 167); conditions: S. cerevisiae bub3 mutant strain, at 50.0 µM, hits give high values
How it was run: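 In this screen, a yeast mutant lacking normal mitotic checkpoint function is challenged with compound. Relative growth versus vehicle gives the inhibition value.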

[6] = NCI Yeast Anticancer Drug Screen. Data for the mlh1 rad18 strain (AID 175); conditions: S. cerevisiae mlh1 rad18 strain growth inhibition; at 50.0 µM; hits give high values
How it was run: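 Vehicle-treated cultures served as the reference for growth inhibition in a yeast strain carrying DNA damage repair alterations exposed to each compound.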

Measured: growth inhibition

COC(=O)C1CC2CC1C1C2SC(F)(F)C1(F)F (stereo not given)
inactive: [1] 0.2% | [2] -1.7% | [3] 6.4% | [4] 7.8% | [5] -5% | [6] 17.1%

O=c1oc2ccccc2c(O)c1C(c1cccc(C(c2c(O)c3ccccc3oc2=O)c2c(O)c3ccccc3oc2=O)c1)c1c(O)c2ccccc2oc1=O
inactive: [1] 26.6% | [2] 37.5% | [3] -2.7% | [4] -17.6% | [5] -5.3% | [6] 67.8%

CCOC(=O)C(Cl)(Cl)C(Cl)(OCC)C(=O)OCC (stereo not given)
inactive: [1] 16.1% | [2] 26.1% | [3] 26.8% | [4] -24.4% | [5] 34.5% | [6] 22.2%

NC(=S)n1nc(-c2ccccc2)c(N=Nc2cccc([N+](=O)[O-])c2)c1-c1ccccc1
inactive: [1] 32.9% | [2] 7.5% | [3] 31.1% | [4] 19.6% | [5] 0.1% | [6] 10.8%

O=S(c1ccccc1)[C@H]1CC2C3CC4C2C4C31 (stereo not given in full)
inactive: [1] 2.3% | [2] 4.7% | [3] -1.7% | [4] 4.45% | [5] 19.9% | [6] 17.9%

CC(=O)OC/C=C(\C)CC(/C=C(C)/C=C/C1=C(C)CCCC1(C)C)S(=O)(=O)c1ccccc1 (stereo not given)
inactive: [1] 35.5% | [2] 9.4% | [3] -6.15% | [4] 2.05% | [5] 0.2% | [6] -5.15%

Cc1cc(C(=O)O)c2cc(Br)ccc2n1
inactive: [1] 4.2% | [2] 12.3% | [3] 15.2% | [4] 17.3% | [5] 11.2% | [6] -4.5%

CC(C)(C)[C@@H]1NC(=O)CN1C(=O)OCc1ccccc1
inactive: [1] -22.1% | [2] -35.2% | [3] -51.9% | [4] -17.1% | [5] 26.9% | [6] -11.1%

OC(CC(O)(C(F)(F)F)C(F)(F)F)c1cccs1 (stereo not given)
inactive: [1] -1.95% | [2] 13.6% | [3] 4.6% | [4] 51.5% | [5] -5.45% | [6] 12.9%

COc1c(C)c(=O)n2c3ccccc3n(C)c2c1C#N
inactive: [1] 19.5% | [2] 10.3% | [3] -18.4% | [4] 8.55% | [5] 0.85% | [6] 14.8%

CC(C)CCCC(C)C1CCC2C3CC=C4C(C)(C)C(OC(=O)c5ccccc5)CCC4(C)C3CCC12C (stereo not given)
inactive: [1] 13.9% | [2] -6.6% | [3] -4.35% | [4] -4.35% | [5] 5.85% | [6] -1.3%

CC(C)C1=CC23CCC4C(C)(C(=O)O)CCCC4(C)C2CC1C1C(=O)N(c2ccccc2)C(=O)C13 (stereo not given)
inactive: [1] -7.45% | [2] -3.9% | [3] 1.55% | [4] 0.7% | [5] -40% | [6] 8.65%

CC(=O)OC1CCC2(C)C(=CCC3C2CCC2(C)C3CC(Br)C2(O)C(C)=O)C1 (stereo not given)
inactive: [1] 41.9% | [2] 24.1% | [3] 15% | [4] 17.7% | [5] 4.1% | [6] 30.4%

COc1ccc(C(=O)/C=C/C(C)=C/C=N/N(C)c2ccccc2)cc1
inactive: [1] 14% | [2] 18.4% | [3] -0.5% | [4] -39.9% | [5] 17.1% | [6] 17.8%

Cc1ccc(S(=O)(=O)NN=C2CCS(=O)CC2)cc1 (stereo not given)
inactive: [1] -19.6% | [2] 10.7% | [3] 7.6% | [4] -32.4% | [5] -10.5% | [6] -28.5%

C[N+]1(CCC[N+]2(C)CCC3(CCCCC3)CC2)CCOCC1
inactive: [1] 18.6% | [2] -0.05% | [3] 11.2% | [4] -4.8% | [5] -1.55% | [6] 16.8%

CCNCC1COc2ccccc2O1 (stereo not given)
inactive: [1] -0.3% | [2] 3% | [3] -7% | [4] -15.8% | [5] -4.8% | [6] -1%

CCCCCCC(C)OC(C)=O (stereo not given)
inactive: [1] -15.6% | [2] -44.5% | [3] -2.55% | [4] -20% | [5] -3.5% | [6] -13.8%

C/C(=C1/N=C(c2cc([N+](=O)[O-])ccc2Cl)N(c2ccc(Br)cc2)C1=O)c1cc2ccccc2oc1=O
inactive: [1] 35.3% | [2] 17.7% | [3] 15.7% | [4] 14.1% | [5] 9.35% | [6] 19.8%

O=C1C=CC2C=CC1C=C2
inactive: [1] -1.55% | [2] 14.8% | [3] 23.2% | [4] 1.15% | [5] -7.7% | [6] 11.7%

O=C(O)CCCCCNCC(CNCCCCCC(=O)O)(C(=O)O)C(=O)O
inactive: [1] 7.7% | [2] -2.8% | [3] -2.7% | [4] -8.5% | [5] -1.05% | [6] 5.2%

CCOP(=O)(c1ccccc1)C(C)C (stereo not given)
inactive: [1] -7.85% | [2] -0.5% | [3] -1.7% | [4] -40% | [5] -0.65% | [6] -0.2%

Cc1ccc2nc(N(C)C)nc(N)c2c1
inactive: [1] -7.95% | [2] 2.05% | [3] -5.45% | [4] -7.85% | [5] -8.3% | [6] -6.2%

COC(=O)c1cocc1C(=O)OC
inactive: [1] -13.9% | [2] -7.25% | [3] -3.75% | [4] -2.8% | [5] -15.3% | [6] -15.9%

NC(=O)C(N)CC(=O)O (stereo not given)
inactive: [1] 6.15% | [2] -5.9% | [3] -3.1% | [4] -16.1% | [5] 6.5% | [6] 11.1%

O=C1c2cc(Cl)ccc2-c2cc(Cl)c(Cl)cc21
inactive: [1] -0.8% | [2] -2.05% | [3] 10.4% | [4] -29.9% | [5] -3.45% | [6] 26.6%

COc1cccc(C2N(Cc3ccccc3OC)CCCN2Cc2ccccc2OC)c1
inactive: [1] 8.15% | [2] 11.8% | [3] 29.5% | [4] 21.8% | [5] -5.8% | [6] 8%

COc1cc(C(C)O)c[n+](CCc2c[nH]c3ccccc23)c1 (stereo not given)
inactive: [1] -30% | [2] -19.5% | [3] -45.9% | [4] -8.1% | [5] -28% | [6] -36.5%

COc1cccc(Cc2cncc3c(O)c(OC)ccc23)c1O
inactive: [1] 2.3% | [2] -6.4% | [3] -8.05% | [4] 3% | [5] -1.9% | [6] 9.95%

C=CCOC1OC(CO)C(O)C(O)C1O (stereo not given)
inactive: [1] 9.8% | [2] 38% | [3] 29.2% | [4] 11.5% | [5] 7.3% | [6] 9.35%

Cc1cc(-c2ccccc2)nc(Nc2nc3ccccc3o2)n1
inactive: [1] 9.2% | [2] 1.1% | [3] 10.6% | [4] 6.35% | [5] -9.45% | [6] -2.3%

N#CCC(=O)N1CCCCC1
inactive: [1] -8.3% | [2] -12.1% | [3] 9.9% | [4] -3.15% | [5] 3.1% | [6] -19.8%

NC(=S)N/N=C/c1ccncc1
inactive: [1] -25.8% | [2] -10.6% | [3] -17.6% | [4] -25.9% | [5] 9.35% | [6] -52.9%

Nc1ccc(S(=O)(=O)O)cc1
inactive: [1] -20.6% | [2] 3.85% | [3] 2.35% | [4] -29.3% | [5] -6.75% | [6] -2.55%

O=CC(CO)CC(C=O)n1cnc2c(=O)[nH]cnc21 (stereo not given)
inactive: [1] -11.2% | [2] -16.1% | [3] -15.2% | [4] 2.55% | [5] -9.45% | [6] 1.95%

O=C(CCc1ccc(O)c(O)c1)NCCc1cc(O)cc(O)c1
inactive: [1] 23.1% | [2] -23.9% | [3] -26.8% | [4] -4.95% | [5] -42.5% | [6] -52.5%

CCOC(=O)c1oc2ccc(OC)c3c2c1CCC3
inactive: [1] 2.8% | [2] -1% | [3] 6.3% | [4] 15.4% | [5] 11.6% | [6] 19.6%

O=C(NC1CCCCC1)OC/C=C\c1ccccc1
inactive: [1] 7.2% | [2] -12.7% | [3] -7.8% | [4] -6.95% | [5] 12.3% | [6] 3.8%

N#CC1=C(Nc2ccccc2)SC(c2cccs2)NC1=O (stereo not given)
inactive: [1] 12.4% | [2] 4.7% | [3] 20.6% | [4] 16.5% | [5] 11.9% | [6] 23.2%

CC12CCCC3(CC(=O)C(C)(C)C3C(=O)C1)C2 (stereo not given)
inactive: [1] -13.9% | [2] -16.1% | [3] -18.4% | [4] 10.2% | [5] 9.6% | [6] 6.2%
